Among the test systems are EKVX NSCLC; SN12C renal; UO-31 renal; TK-10 renal; ACHN renal; CAKI-1 renal; CCRF-CEM leukemia; MOLT-4 leukemia; SR leukemia; RPMI-8226 leukemia; OVCAR-8 ovarian; OVCAR-5 ovarian; OVCAR-4 ovarian; SK-OV-3 ovarian; IGROV1 ovarian; OVCAR-3 ovarian; HS 578T breast; NCI/ADR-RES ovarian; T-47D breast; A498 renal.
Experiment in all cases: NCI-60 one-dose screen, 48 h (100 = growth as untreated, 0 = no growth, -100 = all killed)
Details in all cases: 10 µM unless noted

Compounds without any hit were thinned out: in the full panel of roughly 83,000, 20% have a hit.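 Each cell line was grown in a 96-well plate and treated with one concentration of compound for 48 hours. Values below 10 were considered active.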 Unmarked numbers belong to inactive results. Activity calls are given as the source filed them.

For the compound `COc1cccc(OC)c1-c1nnn(C)c1C(=S)N1CCN(c2ccc([N+](=O)[O-])cc2Cl)CC1`, the growth in the assay with EKVX NSCLC was 83.6%; in the assay on SN12C renal it was 93.6%; with UO-31 renal, 58.7%; in the assay on TK-10 renal, 105%; in the assay with ACHN renal, 92.2%; in the assay with CAKI-1 renal it was 78.9%. Further, the growth was 91.7% in the assay on CCRF-CEM leukemia; 78% in the assay on MOLT-4 leukemia; 87.1% in the assay on SR leukemia; 77.5% with RPMI-8226 leukemia; 95.4% in the assay with OVCAR-8 ovarian; 91.6% with OVCAR-5 ovarian. Moreover, the growth in the assay with OVCAR-4 ovarian is 91.9%; in the assay with SK-OV-3 ovarian, 110%; in the assay with IGROV1 ovarian, 78.1%; in the assay with OVCAR-3 ovarian, 112%; in the assay on HS 578T breast it was 95%; in the assay on NCI/ADR-RES ovarian, 93.6%. Further, the growth in the assay with T-47D breast is 101%.
For `COc1cc(/C=C/C(=O)c2ccc(C)cc2)ccc1Oc1nc(NCCO)nc(N2CCOCC2)n1`, the growth with EKVX NSCLC was 67.8%; in the assay with SN12C renal, 74%; with UO-31 renal, 51.5%; with TK-10 renal it was 125%; in the assay on ACHN renal it was 55.7%; in the assay with CAKI-1 renal, 50.4%. The growth in the assay with CCRF-CEM leukemia was 3.44% (active); in the assay on MOLT-4 leukemia it was 0.537% (active); with SR leukemia, -3.65% (active); with RPMI-8226 leukemia it was -18.3% (active); in the assay with OVCAR-8 ovarian, 76.1%; in the assay with OVCAR-5 ovarian it was 83.6%. The growth in the assay on OVCAR-4 ovarian was 80.6%; with SK-OV-3 ovarian, 95.9%; in the assay with IGROV1 ovarian, 53.9%; in the assay on OVCAR-3 ovarian, 75.1%; in the assay on HS 578T breast, 79.9%; with NCI/ADR-RES ovarian it was 54.1%. The growth in the assay with T-47D breast is 92.4%.
`Nc1cc(-c2c[nH]c3ccc(F)cc23)nc2cc(-c3c[nH]c4ccc(F)cc34)nn12`: the growth in the assay on EKVX NSCLC was 78.2%; in the assay with SN12C renal it was 99%; in the assay with UO-31 renal, 75.8%; with TK-10 renal, 118%; in the assay with ACHN renal, 66.3%; with CAKI-1 renal it was 77.8%. Moreover, the growth is 67.8% in the assay on A498 renal; 7.99% (active) with CCRF-CEM leukemia; 39% in the assay with MOLT-4 leukemia; -22.1% (active) in the assay on SR leukemia; 30.7% with RPMI-8226 leukemia; 115% with OVCAR-5 ovarian. For the same compound, the growth in the assay on OVCAR-4 ovarian is 96.1%; in the assay on SK-OV-3 ovarian, 135%; with IGROV1 ovarian, 94.8%; in the assay on OVCAR-3 ovarian it was 94.4%; in the assay on HS 578T breast, 112%; in the assay on NCI/ADR-RES ovarian, 93%. For the same compound, in the assay with T-47D breast, the growth is 81.7%.
With `COc1cccc(NC2=CC(=O)C(C)=C(C)C2=O)c1`, the growth was 36.7% in the assay with EKVX NSCLC; 80.5% in the assay on SN12C renal; 86% in the assay with UO-31 renal; 135% in the assay on TK-10 renal; 70.9% in the assay on ACHN renal; 93% with CAKI-1 renal. The growth is 67.2% with A498 renal; 15.8% with CCRF-CEM leukemia; 17.9% in the assay on MOLT-4 leukemia; 23.2% in the assay on SR leukemia; 17.5% with RPMI-8226 leukemia; 101% in the assay on OVCAR-5 ovarian. Also, the growth was -1.68% (active) in the assay on OVCAR-4 ovarian; 40% in the assay on IGROV1 ovarian; 0.294% (active) in the assay on OVCAR-3 ovarian; 112% in the assay on HS 578T breast; 47.7% with T-47D breast.
In the case of `COc1cc(OC)c(S(=O)(=O)NNC(=O)c2ccncc2)cc1C(=O)/C=C/c1ccc(C)cc1`, the growth in the assay with EKVX NSCLC was 85.7%; in the assay on SN12C renal, 95.8%; with UO-31 renal, 77.5%; in the assay with TK-10 renal, 145%; in the assay on ACHN renal, 98.1%; with CAKI-1 renal, 72.4%. In addition, the growth in the assay on CCRF-CEM leukemia is 8.66% (active); in the assay on MOLT-4 leukemia it was 42.2%; with SR leukemia it was 21.9%; in the assay on RPMI-8226 leukemia, 20.3%; in the assay with OVCAR-8 ovarian, 88.3%; with OVCAR-5 ovarian, 110%. Also, the growth in the assay on OVCAR-4 ovarian is 91.3%; in the assay with SK-OV-3 ovarian, 101%; in the assay on IGROV1 ovarian it was 72.7%; in the assay with OVCAR-3 ovarian, 81%; with HS 578T breast it was 80.5%; in the assay with NCI/ADR-RES ovarian, 107%. Further, the growth in the assay on T-47D breast is 72.7%.
Regarding `COc1cc(/C=C/C(=O)c2ccccc2)ccc1Oc1nc(NCCO)nc(N2CCOCC2)n1`, the growth in the assay with EKVX NSCLC was 95.5%; with SN12C renal, 97.3%; in the assay on UO-31 renal it was 80.8%; with TK-10 renal, 124%; with ACHN renal, 98.4%; in the assay with CAKI-1 renal, 86.2%. The growth with CCRF-CEM leukemia is 30.3%; in the assay with MOLT-4 leukemia, 71.3%; with SR leukemia it was 8.72% (active); in the assay with RPMI-8226 leukemia, 54.5%; with OVCAR-8 ovarian, 99.1%; in the assay on OVCAR-5 ovarian, 108%. For the same compound, the growth in the assay with OVCAR-4 ovarian was 109%; in the assay on SK-OV-3 ovarian, 99.3%; with IGROV1 ovarian, 100%; in the assay on OVCAR-3 ovarian, 124%; in the assay with HS 578T breast, 98%; in the assay on NCI/ADR-RES ovarian, 107%. The growth in the assay on T-47D breast was 93.6%.

(Values after PubChem BioAssay (NCI).)
